Test results: the supplement of paper PMC6411743
± gives the standard deviation of the averaged measurements. The full data set covers some 5,400 targets. This sample favours those with the largest changes.

Compound: Nc1nc2c(ncn2[C@@H]2O[C@H](COP(=O)(O)OP(=O)(O)OP(=O)(O)O)[C@@H](O)[C@H]2O)c(=O)[nH]1 [guanosine triphosphate]
Assay: NP40-soluble protein abundance relative to vehicle (solubility fold change) (ratio); higher = more soluble protein in presence of GTP
Settings: concentration: 0.1mM
Procedure, shortened: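 In three independent experiments, Jurkat crude lysate made by Dounce homogenisation was treated for 10 min at room temperature and then 3 min at 37 °C with eight concentrations ranging from 0.1 to 10 mM. It was then solubilised with 0.8% NP40 plus benzonase for 60 min at 4 °C and ultracentrifuged. The supernatant was TMT-labelled for LC-MS/MS, and each value is the fold change against the detergent-processed vehicle for the same replicate, using vsn-normalised intensities.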

Sequence of UniProt O43809 (O43809 whole entry): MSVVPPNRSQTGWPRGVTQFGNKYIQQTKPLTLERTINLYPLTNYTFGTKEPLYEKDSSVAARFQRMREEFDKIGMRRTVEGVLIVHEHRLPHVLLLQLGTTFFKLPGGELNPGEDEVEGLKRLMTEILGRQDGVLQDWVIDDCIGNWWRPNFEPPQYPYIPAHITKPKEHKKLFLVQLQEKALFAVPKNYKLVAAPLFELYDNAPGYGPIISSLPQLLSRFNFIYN
Sequence of UniProt O60287 (O60287 whole entry): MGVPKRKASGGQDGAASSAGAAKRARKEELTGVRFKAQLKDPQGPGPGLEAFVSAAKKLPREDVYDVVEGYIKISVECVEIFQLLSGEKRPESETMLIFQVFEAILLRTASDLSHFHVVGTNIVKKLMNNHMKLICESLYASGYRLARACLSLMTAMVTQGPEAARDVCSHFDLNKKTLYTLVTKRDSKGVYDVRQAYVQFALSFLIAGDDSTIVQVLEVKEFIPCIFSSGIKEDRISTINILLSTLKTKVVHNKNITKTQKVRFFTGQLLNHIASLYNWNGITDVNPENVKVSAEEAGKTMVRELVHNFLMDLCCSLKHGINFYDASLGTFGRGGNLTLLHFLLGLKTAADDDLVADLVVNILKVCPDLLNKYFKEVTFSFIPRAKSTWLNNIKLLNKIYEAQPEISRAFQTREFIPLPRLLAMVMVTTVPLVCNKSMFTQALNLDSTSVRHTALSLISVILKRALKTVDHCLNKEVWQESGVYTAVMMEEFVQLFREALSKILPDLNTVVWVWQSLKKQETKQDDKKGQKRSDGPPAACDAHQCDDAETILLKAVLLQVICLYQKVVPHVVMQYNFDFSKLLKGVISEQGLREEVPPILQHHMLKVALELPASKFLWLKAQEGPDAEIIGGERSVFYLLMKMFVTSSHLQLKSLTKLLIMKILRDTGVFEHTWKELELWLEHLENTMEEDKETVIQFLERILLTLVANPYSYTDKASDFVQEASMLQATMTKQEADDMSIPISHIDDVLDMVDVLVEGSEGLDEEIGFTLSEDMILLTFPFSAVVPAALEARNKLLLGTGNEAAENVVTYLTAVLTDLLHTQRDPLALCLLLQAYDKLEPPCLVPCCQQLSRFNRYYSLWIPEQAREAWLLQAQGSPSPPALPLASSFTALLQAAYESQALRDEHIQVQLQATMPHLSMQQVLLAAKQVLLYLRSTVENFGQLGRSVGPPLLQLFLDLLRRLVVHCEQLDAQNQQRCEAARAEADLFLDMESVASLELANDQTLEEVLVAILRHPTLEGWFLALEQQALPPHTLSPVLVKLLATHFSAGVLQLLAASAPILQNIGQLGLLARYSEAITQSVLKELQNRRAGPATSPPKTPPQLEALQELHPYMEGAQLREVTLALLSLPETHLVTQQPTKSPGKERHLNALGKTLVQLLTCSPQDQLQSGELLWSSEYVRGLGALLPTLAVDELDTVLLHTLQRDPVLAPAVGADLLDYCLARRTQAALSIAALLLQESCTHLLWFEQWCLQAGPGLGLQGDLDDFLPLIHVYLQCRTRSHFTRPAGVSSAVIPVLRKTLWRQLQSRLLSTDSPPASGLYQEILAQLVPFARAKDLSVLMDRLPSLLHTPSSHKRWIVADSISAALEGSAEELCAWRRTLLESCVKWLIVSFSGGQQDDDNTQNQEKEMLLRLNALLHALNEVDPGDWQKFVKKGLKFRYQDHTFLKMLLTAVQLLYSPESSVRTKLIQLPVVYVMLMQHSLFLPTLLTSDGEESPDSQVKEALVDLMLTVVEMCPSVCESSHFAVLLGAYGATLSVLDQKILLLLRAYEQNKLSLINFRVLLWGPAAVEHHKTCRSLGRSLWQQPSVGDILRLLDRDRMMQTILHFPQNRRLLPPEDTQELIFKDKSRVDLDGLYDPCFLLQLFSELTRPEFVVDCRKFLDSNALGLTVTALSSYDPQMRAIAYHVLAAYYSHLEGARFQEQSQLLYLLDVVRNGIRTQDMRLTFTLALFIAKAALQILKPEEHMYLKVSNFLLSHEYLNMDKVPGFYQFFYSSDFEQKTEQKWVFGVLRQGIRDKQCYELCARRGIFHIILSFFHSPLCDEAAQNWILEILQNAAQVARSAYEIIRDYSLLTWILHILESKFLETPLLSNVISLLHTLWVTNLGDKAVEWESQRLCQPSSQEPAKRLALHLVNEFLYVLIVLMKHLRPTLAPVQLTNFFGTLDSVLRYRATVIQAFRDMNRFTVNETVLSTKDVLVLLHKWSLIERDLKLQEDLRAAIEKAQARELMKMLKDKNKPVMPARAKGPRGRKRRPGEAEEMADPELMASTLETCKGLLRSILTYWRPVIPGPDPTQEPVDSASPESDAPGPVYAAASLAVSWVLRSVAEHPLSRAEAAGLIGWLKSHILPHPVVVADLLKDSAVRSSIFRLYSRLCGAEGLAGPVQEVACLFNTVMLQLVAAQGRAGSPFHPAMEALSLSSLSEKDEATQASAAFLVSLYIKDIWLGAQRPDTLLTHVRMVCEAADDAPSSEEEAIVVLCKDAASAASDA
Sequence of UniProt O43865 (O43865 whole entry): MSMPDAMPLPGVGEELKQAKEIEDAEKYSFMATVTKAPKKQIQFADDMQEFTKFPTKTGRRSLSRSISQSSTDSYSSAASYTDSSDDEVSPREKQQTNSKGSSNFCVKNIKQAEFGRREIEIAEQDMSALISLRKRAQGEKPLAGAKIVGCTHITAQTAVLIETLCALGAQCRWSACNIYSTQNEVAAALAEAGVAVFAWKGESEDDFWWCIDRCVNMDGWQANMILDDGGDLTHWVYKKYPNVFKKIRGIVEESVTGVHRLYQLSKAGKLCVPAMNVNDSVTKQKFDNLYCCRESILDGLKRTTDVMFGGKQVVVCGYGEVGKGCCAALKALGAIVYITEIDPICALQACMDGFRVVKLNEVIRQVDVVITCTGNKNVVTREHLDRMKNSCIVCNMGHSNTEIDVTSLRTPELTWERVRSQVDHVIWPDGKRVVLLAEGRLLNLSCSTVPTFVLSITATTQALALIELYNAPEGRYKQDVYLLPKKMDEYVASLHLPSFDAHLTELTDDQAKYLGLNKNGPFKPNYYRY
Sequence of UniProt P51114 (P51114 whole entry): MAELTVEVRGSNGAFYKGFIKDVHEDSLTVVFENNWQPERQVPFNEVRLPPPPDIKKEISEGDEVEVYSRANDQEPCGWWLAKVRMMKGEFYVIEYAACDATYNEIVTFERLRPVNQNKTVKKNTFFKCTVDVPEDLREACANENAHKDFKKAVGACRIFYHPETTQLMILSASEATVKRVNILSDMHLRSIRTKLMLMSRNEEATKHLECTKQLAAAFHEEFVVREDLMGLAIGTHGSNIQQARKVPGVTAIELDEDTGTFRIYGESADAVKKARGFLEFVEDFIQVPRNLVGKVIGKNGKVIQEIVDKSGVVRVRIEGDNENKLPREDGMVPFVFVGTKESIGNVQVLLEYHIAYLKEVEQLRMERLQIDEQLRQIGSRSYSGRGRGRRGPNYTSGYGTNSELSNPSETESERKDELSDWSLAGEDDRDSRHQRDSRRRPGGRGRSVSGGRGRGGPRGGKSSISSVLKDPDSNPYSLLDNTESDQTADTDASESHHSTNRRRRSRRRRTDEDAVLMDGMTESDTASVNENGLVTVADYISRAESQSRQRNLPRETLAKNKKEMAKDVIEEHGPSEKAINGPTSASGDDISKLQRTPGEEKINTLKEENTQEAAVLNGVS
Sequence of UniProt P09651 (P09651 whole entry): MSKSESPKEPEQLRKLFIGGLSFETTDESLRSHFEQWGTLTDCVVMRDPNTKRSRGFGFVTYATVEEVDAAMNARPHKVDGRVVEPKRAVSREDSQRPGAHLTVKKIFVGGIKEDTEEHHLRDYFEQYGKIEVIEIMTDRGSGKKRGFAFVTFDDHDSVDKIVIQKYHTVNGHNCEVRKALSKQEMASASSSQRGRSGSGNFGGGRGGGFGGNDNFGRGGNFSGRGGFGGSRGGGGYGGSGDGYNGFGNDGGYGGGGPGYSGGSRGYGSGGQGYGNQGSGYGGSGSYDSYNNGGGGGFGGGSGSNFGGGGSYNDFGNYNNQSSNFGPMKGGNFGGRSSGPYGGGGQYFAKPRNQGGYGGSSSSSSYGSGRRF
Sequence of UniProt P09564 (P09564 whole entry): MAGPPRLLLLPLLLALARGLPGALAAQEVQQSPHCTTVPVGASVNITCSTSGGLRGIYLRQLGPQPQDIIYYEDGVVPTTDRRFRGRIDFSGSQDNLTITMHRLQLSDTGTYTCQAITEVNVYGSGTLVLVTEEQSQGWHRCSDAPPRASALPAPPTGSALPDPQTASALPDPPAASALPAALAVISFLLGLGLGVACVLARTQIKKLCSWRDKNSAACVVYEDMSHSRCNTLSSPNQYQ
Sequence of UniProt O00418 (O00418 whole entry): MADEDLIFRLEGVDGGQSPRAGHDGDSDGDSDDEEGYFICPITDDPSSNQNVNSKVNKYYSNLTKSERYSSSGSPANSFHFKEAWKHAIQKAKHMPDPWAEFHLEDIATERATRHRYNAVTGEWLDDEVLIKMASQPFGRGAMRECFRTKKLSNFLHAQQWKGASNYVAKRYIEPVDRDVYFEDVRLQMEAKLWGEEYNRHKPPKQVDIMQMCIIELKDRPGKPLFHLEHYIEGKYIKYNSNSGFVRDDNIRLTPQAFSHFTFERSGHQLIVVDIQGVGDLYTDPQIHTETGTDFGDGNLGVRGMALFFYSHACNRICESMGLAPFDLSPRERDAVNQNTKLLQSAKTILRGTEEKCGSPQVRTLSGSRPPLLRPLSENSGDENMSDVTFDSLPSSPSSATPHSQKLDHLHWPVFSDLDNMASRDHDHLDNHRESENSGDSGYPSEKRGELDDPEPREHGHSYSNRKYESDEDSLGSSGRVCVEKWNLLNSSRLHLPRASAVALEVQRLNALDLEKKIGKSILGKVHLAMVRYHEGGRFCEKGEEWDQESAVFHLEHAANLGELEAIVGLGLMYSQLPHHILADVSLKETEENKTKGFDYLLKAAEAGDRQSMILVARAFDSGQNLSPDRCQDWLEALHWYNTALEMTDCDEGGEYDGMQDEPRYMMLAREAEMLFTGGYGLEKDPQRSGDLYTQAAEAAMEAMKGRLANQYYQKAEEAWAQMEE

Target	NP40-soluble protein abundance
UniProt P49588|P49588-2	0.95 ± 0.017
FXR1 (UniProt P51114)	1.13 ± 0.11
HIST1H1B (UniProt P16401)	0.956 ± 0.023
UniProt P48634|P48634-2|P48634-3	1.07 ± 0.034
UniProt P09651|P09651-2	1.03 ± 0.067
NUP62 (UniProt P37198)	0.8692 ± 0.0052
UniProt P38159|P38159-2	1.02 ± 0.048
URB1 (UniProt O60287)	1.07 ± 0.019
RPL21 (UniProt P46778)	0.981 ± 0.092
NUDT21 (UniProt O43809)	1.11 ± 0.12
UniProt O43865	0.969 ± 0.025
SFPQ (UniProt P23246)	0.998 ± 0.053
ZKSCAN1 (UniProt P17029)	0.9748 ± 0.0051
UniProt P09564	1.03 ± 0.2
EEF2K (UniProt O00418)	0.988 ± 0.074

Same assay, conditions: concentration: 0.5mM

Target	NP40-soluble protein abundance
P15531-2|P22392-2|Q32Q12 (UniProt Q32Q12+P22392+P15531)	0.946 ± 0.049
UniProt P17096|P17096-2	1.06 ± 0.12
ARID1A (UniProt O14497)	1.06 ± 0.016
ARPC1B (UniProt O15143)	1.04 ± 0.056
CDC34 (UniProt P49427)	1.07 ± 0.037
PPT1 (UniProt P50897)	0.859 ± 0.12
AKR1A1 (UniProt P14550)	0.912 ± 0.034
PSMB4 (UniProt P28070)	1.01 ± 0.11
UniProt O95758-2|O95758-6|O95758|O95758-1|O95758-4|O95758-5|O95758-7	0.974 ± 0.052
UniProt O75170|O75170-2|O75170-3|O75170-4|O75170-5	0.979 ± 0.059
J3QQJ5|Q9Y2L5 (UniProt Q9Y2L5)	1.1 ± 0.12
TIMM23 (UniProt O14925)	0.902 ± 0.037
UniProt P30622|P30622-1	1 ± 0.086
UniProt P49840	1.03 ± 0.029
UniProt O00567	1.03 ± 0.046
UniProt O60861|O60861-1|O60861-4	1.01 ± 0.071
XPO1 (UniProt O14980)	1.02 ± 0.033
UniProt P04150|P04150-10|P04150-2|P04150-3|P04150-5|P04150-6|P04150-7|P04150-8|P04150-9|P04150-11|P04150-12|P04150-13	0.946 ± 0.032
UniProt O75582|A0A0A0MQV2	1.06 ± 0.059
PPIF (UniProt P30405)	0.902 ± 0.067

Target	NP40-soluble protein abundance
HMGN4 (UniProt O00479)	1.06 ± 0.12
UniProt O15111	1.04 ± 0.07
DNAJC8 (UniProt O75937)	0.801 ± 0.056
NUDT2 (UniProt P50583)	0.902 ± 0.14
UniProt P49588|P49588-2	0.981 ± 0.025
FXR1 (UniProt P51114)	1.23 ± 0.075
HIST1H1B (UniProt P16401)	0.937 ± 0.02
UniProt P48634|P48634-2|P48634-3	1.06 ± 0.0091
UniProt P09651|P09651-2	1.11 ± 0.082
NUP62 (UniProt P37198)	0.889 ± 0.025
UniProt P38159|P38159-2	1.02 ± 0.027
URB1 (UniProt O60287)	1.16 ± 0.061
RPL21 (UniProt P46778)	1 ± 0.082
NUDT21 (UniProt O43809)	1.39 ± 0.12
UniProt O43865	0.99 ± 0.044
SFPQ (UniProt P23246)	0.989 ± 0.086
ZKSCAN1 (UniProt P17029)	0.986 ± 0.034
UniProt P09564	0.908 ± 0.048
EEF2K (UniProt O00418)	1.01 ± 0.058
